Experimental findings from the supplement of paper PMC12297408 are described below.

In this test the test system is Plasmodium falciparum NF54/iGP1_RE9H ulg8 stage V gametocytes. Description: gametocyte viability (luciferase signal relative to DMSO control) (% of DMSO control); higher = less gametocytocidal activity, active = 50 or less. The settings on record: exposure time: 72 h. In a few lines: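 In 96-well plates holding nanolitre spots of compound (10 mM DMSO stocks), NF54/iGP1_RE9Hulg8 stage V gametocytes from day 12 were added at ~2.5% gametocytemia and 3% hematocrit in medium with 0.5% Albumax II, giving single wells at 10 µM or 1 µM. Incubation lasted 72 h at 37 °C. Each 90 µl sample then received 10 µl D-luciferin (30 mg/ml) before luminescence reading on an IVIS Lumina II, and viability was normalized to the mean of DMSO vehicle wells on the same plate.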

Values joined by “and” are separate entries in the source; they are usually repeats but may differ in a detail not shown here. Equal entries are not always repeated. Structures can show the parent of a compound that is named as a salt.

Consider `COc1cc2c(Oc3ccc(NC(=O)C4(C(=O)Nc5ccc(F)cc5)CC4)cc3F)ccnc2cc1OCCCN1CCOCC1`, for which the gametocyte viability is 86.7 (inactive) (concentration: 1 µM) and 91.5 (inactive) (concentration: 10 µM).

Turning to `COc1ccc(-c2cc3c(C)nc(N)nc3n([C@H]3CC[C@H](OCCO)CC3)c2=O)cn1`, the gametocyte viability is 95.3 (inactive) (concentration: 1 µM) and 84.2 (inactive) (concentration: 10 µM).

As to `CCN(CC)CCNC(=O)c1c(C)[nH]c(/C=C2\C(=O)Nc3ccc(F)cc32)c1C` [Sunitinib Malate (Sutent)], the gametocyte viability was 102 (inactive) (concentration: 1 µM) and 80.7 (inactive) (concentration: 10 µM).

`Cc1ccc(C(=O)Nc2cccc(C(F)(F)F)c2)cc1Nc1nc(-c2cccnc2)nc2c1cnn2C`: the gametocyte viability was 100 (inactive) (concentration: 1 µM) and 98.7 (inactive) (concentration: 10 µM).

In the case of `O=C1NC(=O)/C(=C/c2ccc(-c3ccc(F)cc3O)o2)S1`, the gametocyte viability (concentration: 1 µM) was 100 (inactive) and the gametocyte viability (concentration: 10 µM) was 110 (inactive).

Take `CN(c1ncccc1CNc1nc(Nc2ccc3c(c2)CC(=O)N3)ncc1C(F)(F)F)S(C)(=O)=O`: the gametocyte viability (concentration: 1 µM) was 117 (inactive) and the gametocyte viability (concentration: 10 µM) was 112 (inactive).

Take `COCc1cc(O)c(O)c(O)c1-c1c(COC)cc(O)c(O)c1O`: the gametocyte viability is, setting by setting: (concentration: 1 µM) 104 (inactive); (concentration: 10 µM) 92.3 (inactive).

`O=C(Nc1cccc(Cl)c1)Nc1ncc(CCNc2ncnc3ccsc23)s1`: the gametocyte viability reads like this: (concentration: 1 µM) 110 (inactive); (concentration: 10 µM) 120 (inactive).

As to `CN1CCN(CCOc2cc(OC3CCOCC3)c3c(Nc4c(Cl)ccc5c4OCO5)ncnc3c2)CC1` [Saracatinib (AZD0530)], the gametocyte viability is 94.4 (inactive) (concentration: 1 µM) and 92.2 (inactive) (concentration: 10 µM).

For `N#CC(C#N)=C(N)/C(C#N)=C/c1cc(O)c(O)c(O)c1`, the gametocyte viability is 110 (inactive) (concentration: 1 µM) and 113 (inactive) (concentration: 10 µM).

Turning to `Cn1cc(C2=C(c3ccc(Cl)cc3Cl)C(=O)NC2=O)c2ccccc21`, the gametocyte viability reads like this: (concentration: 1 µM) 97.8 (inactive); (concentration: 10 µM) 112 (inactive).

On to `Cc1[nH]c(/C=C2\C(=O)Nc3ccccc32)c(C)c1CCC(=O)O`, for which the gametocyte viability by setting is: (concentration: 1 µM) 96.9 (inactive); (concentration: 10 µM) 105 (inactive).

Consider `Oc1ccc(-c2nc(-c3ccc(F)cc3)c(-c3ccncc3)[nH]2)cc1`, for which the gametocyte viability reads like this: (concentration: 1 µM) 112 (inactive) and 117 (inactive); (concentration: 10 µM) 115 (inactive) and 132 (inactive).

Turning to `CCC[C@H](NC(=O)/C(C#N)=C/c1cccc(Br)n1)c1ccccc1`, the gametocyte viability (concentration: 1 µM) was 114 (inactive) and the gametocyte viability (concentration: 10 µM) is 106 (inactive).

Take `CC1(COc2ccc3c(c2)ncn3-c2ccc3cccc(N4CCC(N)CC4)c3n2)COC1`: the gametocyte viability by setting is: (concentration: 1 µM) 125 (inactive); (concentration: 10 µM) 112 (inactive).

Take `Cc1ccc([N+](=O)[O-])cc1S(=O)(=O)N(C)/N=C/c1cnc2ccc(Br)cn12`: the gametocyte viability by setting is: (concentration: 1 µM) 94.9 (inactive); (concentration: 10 µM) 101 (inactive).

Consider `Fc1cc(-c2cccc3ncc(-c4cnn(C5CCNCC5)c4)nc23)cc(F)c1CN1CCOCC1`, for which the gametocyte viability was 107 (inactive) (concentration: 1 µM) and 80 (inactive) (concentration: 10 µM).

In the case of `Cn1c(=O)c(F)c(Nc2ccc(I)cc2F)c2c(=O)n(C[C@@H](O)CO)cnc21`, the gametocyte viability (concentration: 1 µM) was 108 (inactive) and the gametocyte viability (concentration: 10 µM) was 114 (inactive).

`Nc1ncnc2c1c(I)cn2[C@@H]1O[C@H](CO)[C@@H](O)[C@H]1O` [5-Iodotubericidin]: the gametocyte viability by setting is: (concentration: 1 µM) 103 (inactive); (concentration: 10 µM) 113 (inactive).

`Cn1cc(-c2ccc3nnc(Sc4ccc5ncccc5c4)n3n2)cn1`: the gametocyte viability is, setting by setting: (concentration: 1 µM) 99.7 (inactive); (concentration: 10 µM) 88.7 (inactive).

Regarding `NC(=O)c1ccc(-c2nc(-c3ccccn3)c(-c3ccc4c(c3)OCO4)[nH]2)cc1`, the gametocyte viability (concentration: 1 µM) was 101 (inactive) and the gametocyte viability (concentration: 10 µM) was 125 (inactive).

For the compound `Cc1c(CN2CCN(C(=O)[C@H](C)O)CC2)sc2c(N3CCOCC3)nc(-c3cnc(N)nc3)nc12`, the gametocyte viability is, setting by setting: (concentration: 1 µM) 106 (inactive); (concentration: 10 µM) 109 (inactive).

For the compound `NC1(c2ccc(-c3nc4ccn5c(=O)[nH]nc5c4cc3-c3ccccc3)cc2)CCC1` [MK-2206 dihydrochloride], the gametocyte viability was 97.5 (inactive) (concentration: 1 µM) and 63.9 (inactive) (concentration: 10 µM).

As for `FC(F)(F)c1ccc(/C=C/c2nc(COc3ccc(CCCCn4ccnn4)cc3)co2)cc1` [Mubritinib (TAK 165)], the gametocyte viability by setting is: (concentration: 1 µM) 95.1 (inactive); (concentration: 10 µM) 104 (inactive).

As to `CC(=O)Nc1cccc(-n2c(=O)n(C3CC3)c(=O)c3c(Nc4ccc(I)cc4F)n(C)c(=O)c(C)c32)c1`, the gametocyte viability (concentration: 1 µM) is 102 (inactive) and the gametocyte viability (concentration: 10 µM) was 82.7 (inactive).

Consider `O=Nc1c(-c2c(O)[nH]c3ccccc23)[nH]c2ccccc12` [Indirubin-3'-monooxime], for which the gametocyte viability is 90.1 (inactive) (concentration: 1 µM) and 86.8 (inactive) (concentration: 10 µM).

In the case of `Cn1cnc2c(F)c(Nc3ccc(Br)cc3Cl)c(C(=O)NOCCO)cc21` [AZD6244 (Selumetinib)], the gametocyte viability was 102 (inactive) (concentration: 1 µM) and 105 (inactive) (concentration: 10 µM).

With `Cc1cc(C(=O)NOCCO)c(Nc2ccc(I)cc2F)n(C)c1=O`, the gametocyte viability is 90.8 (inactive) (concentration: 1 µM) and 92.8 (inactive) (concentration: 10 µM).

For `N#CC1(c2ccc(NC(=O)c3cccnc3NCc3ccncc3)cc2)CCCC1` [Apatinib (YN968D1)], the gametocyte viability is, setting by setting: (concentration: 1 µM) 96 (inactive); (concentration: 10 µM) 95.4 (inactive).
